An excerpt weighted towards active compounds, which were near 3.5% of everything screened.
Autofluor counter = flagged as autofluorescent in microsphere protease counterscreen; fluorescence intensity (test concentration not listed); compound autofluorescence counterscreen, microsphere flow cytometry; hits give high values; 360,000 tested, 3.1% active; in the data active = fluorescence intensity above about 16000; inconclusive = no clear call, values can overlap the other calls
BoNT-A LC inh2 = blocks Botulinum neurotoxin A light chain protease; inhibition, % at 10 µM; 360,000 tested, 0.17% active; multiplex microsphere protease substrate cleavage, flow cytometry; note: plate controls were buffer without enzyme for full effect and enzyme alone for no effect
BoNT-F LC inh = blocks Botulinum neurotoxin F light chain protease; 360,000 tested, 0.22% active; Multiplex microsphere protease cleavage assay, flow cytometry; inhibition, % at 10 µM; in the data active = inhibition above about 35%, passing the limit was not always enough; inconclusive = no clear call, values can overlap the other calls; note: plate controls were buffer without enzyme for full effect and enzyme alone for no effect
BJeLR lethal = BJeLR cell viability loss; BJeLR (HRASV12) viability, CellTiter-Glo ATP luminescence, 48 h; inhibition, % (test concentration not listed); 300,000 tested, 0.17% active; AID 1554; in the data active = inhibition above about 50%; inconclusive = no clear call, values can overlap the other calls
Anthrax LF prot = anthrax lethal factor protease inhibition | P15917 | multiplex microsphere protease cleavage assay, LF | inhibition, % at 10 µM | 360,000 tested, 0.12% active | AID 588501; note: plate controls were buffer without enzyme for full effect and enzyme alone for no effect
Target sequence (P15917 whole entry, looked up): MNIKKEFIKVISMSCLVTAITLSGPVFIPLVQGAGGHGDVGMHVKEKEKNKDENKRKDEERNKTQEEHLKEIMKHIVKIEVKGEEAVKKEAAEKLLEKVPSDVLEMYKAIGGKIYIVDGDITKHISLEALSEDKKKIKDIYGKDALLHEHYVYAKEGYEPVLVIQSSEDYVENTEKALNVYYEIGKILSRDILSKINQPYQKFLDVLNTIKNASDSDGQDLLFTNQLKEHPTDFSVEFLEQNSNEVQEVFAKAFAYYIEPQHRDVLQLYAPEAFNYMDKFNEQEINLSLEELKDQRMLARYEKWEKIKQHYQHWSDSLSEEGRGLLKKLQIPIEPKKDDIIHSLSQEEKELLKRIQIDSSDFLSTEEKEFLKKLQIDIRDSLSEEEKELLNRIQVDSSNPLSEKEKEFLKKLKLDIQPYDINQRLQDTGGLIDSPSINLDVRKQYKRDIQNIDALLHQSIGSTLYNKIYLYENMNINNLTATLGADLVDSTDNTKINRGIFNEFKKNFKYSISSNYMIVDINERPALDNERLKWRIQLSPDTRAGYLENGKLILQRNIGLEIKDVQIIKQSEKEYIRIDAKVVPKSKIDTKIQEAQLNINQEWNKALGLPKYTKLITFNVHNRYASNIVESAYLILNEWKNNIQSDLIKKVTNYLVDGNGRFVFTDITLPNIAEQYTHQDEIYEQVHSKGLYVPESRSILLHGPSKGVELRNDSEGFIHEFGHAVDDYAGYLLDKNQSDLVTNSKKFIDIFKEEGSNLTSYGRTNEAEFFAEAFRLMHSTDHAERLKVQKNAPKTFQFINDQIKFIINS
The depositor's hits bear a star; ? = inconclusive; nt = no result shown. Cut-off read from the data, not from the text of the source, unless noted: active = inhibition above about 30%; inconclusive = no clear call, values can overlap the other calls; inactive = below that.

SMILES	Autofluor counter	BoNT-A LC inh2	BoNT-F LC inh	BJeLR lethal	Anthrax LF prot
COc1ccc(/C=C2\SC(=S)N(CCC(=O)N3CCCCC3)C2=O)cc1	3029	3	-4	2	2
Cc1ccc(-c2noc(CN(C(=O)c3cccc(Br)c3)C(C)C)n2)cc1	5996	0	3	-13	-4
Cc1ccc(CCN2CC(C(=O)NCCCOC(C)C)CC2=O)cc1 (stereo not drawn)	21642*	3	4	-2	-3
CCn1c(SCC(=O)Nc2ccc3c(c2)OCCO3)nnc1-c1ccccn1	13400	-2	-31	5	-2
CCn1cnc2cc(NC(=O)COc3ccc(C)cc3)ccc21	3608	0	0	nt	2
CCN1CCCC1CNCc1cc(OC)c(OC)c(OC)c1 (stereo not drawn)	24874*	-4	-6	-5	0
O=C(/C=C/[C@H]1O[C@@H](n2ccc(=O)[nH]c2=O)[C@H](O)[C@@H]1O)NCc1cccc2ccccc12	5669	0	-5	nt	-10
CC1(C)CC(NC(=O)c2sc3cc(Cl)ccc3c2Cl)CC(C)(C)N1	4898	-1	-1	2	-2
O=C(O)c1cnc(-c2ccccc2)nc1C(F)(F)F	3576	0	3	-1	-9
CCC1S/C(=N/N=C/c2ccco2)N(Cc2ccccc2C)C1=O (stereo not drawn)	3284	?	?	-6	41*
Cc1ccc(NC(=O)C(Cc2ccccc2)NC(=O)c2ccco2)cc1 (stereo not drawn)	23460*	?	-1	-10	-1
Clc1ccccc1CSc1snnc1-c1ccccc1	20983*	?	-4	2	-2
COc1ccc(S(=O)(=O)NCCSCc2ccccc2C)cc1Br	16146*	1	0	1	-2
C[C@H](CO)N1C[C@H](C)[C@@H](CN(C)C(=O)NC2CCCCC2)Oc2ccc(NS(=O)(=O)c3ccc(F)cc3)cc2C1=O	3658	1	2	nt	2
O=C(CCCCC(=O)NNC(=O)COc1ccccc1)NNC(=O)COc1ccccc1	4518	-2	-1	-5	-4
CCOC(=O)Cn1c(-c2cccnc2Cl)nc2cc(Cl)c(Cl)cc21	20399*	?	-2	4	2
O=C(CCNc1n[nH]c(=O)[nH]c1=O)N1CCOCC1	22002*	?	0	2	-1
CCC(=O)Nc1cccc(NC(=O)CSc2nnnn2C)c1	16778*	-1	-3	2	-5
CCN(CC)C(=O)COn1c(SCC(=O)N(CC)CC)nc2ccccc2c1=O	19592*	2	1	nt	-1
Cc1ccc(-c2nn(C)c(=O)c3ccccc23)cc1S(=O)(=O)N1CCOCC1	25828*	-11	-13	1	-7
Cn1c(=O)c2[nH]c(-c3cccnc3)nc2n(C)c1=O	21912*	1	0	0	-2
Nc1ccc(N2CCN(C(=O)c3ccco3)CC2)cc1	20148*	5	-12	-16	-4
COc1ccc(/C=N/NC(=O)c2ccc(N)cc2)cc1Cn1cc([N+](=O)[O-])cn1	4375	-1	-6	35	-3
Cn1cc(C(CC(=O)O)C(=O)O)c2ccccc21 (stereo not drawn)	23907*	0	-2	-10	2
CCOC(=O)C1(S(=O)(=O)c2ccc(Cl)cc2)CCN(Cc2ccc(Cl)cc2)CC1	23017*	1	-1	0	-6
SMILES	Autofluor counter	BoNT-A LC inh2	BoNT-F LC inh	BJeLR lethal	Anthrax LF prot
Cc1cccc(OCc2nnc(SCC(=O)N3CCc4ccccc43)n2C)c1	24057*	-3	-1	-7	-2
CCCCc1ccc(NC(=O)CSc2nc(=O)n3cc(C)ccc3n2)cc1	4439	0	4	-2	-4
COC(=O)C[C@H]1C[C@H]2c3cc(NS(=O)(=O)c4cccc(OC)c4)ccc3O[C@H]2[C@@H](CO)O1	3556	0	3	nt	2
COc1ccc(CCNC(=O)c2cc(-c3cc(C)c(C)cc3O)n[nH]2)cc1OC	22479*	0	0	0	-2
Cc1c(NS(=O)(=O)N2CCCCC2)c(=O)n(-c2ccccc2)n1C	16324*	0	0	7	0
O=Cc1ccc(-c2cccc(C(=O)O)c2)o1	4296	0	2	-7	-6
CCS(=O)(=O)Nc1cccc(C2=NN(S(=O)(=O)c3ccc(C)cc3)C(c3cccs3)C2)c1 (stereo not drawn)	7629	1	-4	-4	-2
Cc1ccc(S(=O)(=O)Cc2ccc(C(=O)N3CCC4(CC3)OCCO4)o2)cc1	20005*	1	2	-2	-3
CC(C)CCNC(=O)Cc1ccc(Nc2nc(=S)[nH]c3ccccc23)cc1	4263	1	4	-14	4
CCC(=NCc1ccco1)c1c(O)n(C2CCCCC2)c(=O)[nH]c1=O	9369	2	10	4	10
COc1ccc(NC(=O)c2ccccc2C)c(OC)c1	16437*	-1	2	-5	-2
COc1cc(/C=C/C=C2/CC/C(=C/C=C/c3ccc(O)c(OC)c3)C2=O)ccc1O	3836	39*	-4	nt	34*
Cn1c(=O)n(Cc2ccccc2)c(=O)c2c1nc1n2CCCN1CCc1ccccc1	23593*	?	-3	20	-5
CN1CCCC(OC(=O)c2cccc(Br)c2)C1 (stereo not drawn)	3952	-1	?	-6	1
O=C(NCc1cccs1)c1cccnc1C(=O)O	17016*	?	-3	3	-7
COc1ccc(C)cc1NC(=O)CSc1nnc(-c2ccccn2)n1Cc1ccco1	21479*	?	-8	-7	-1
Cc1cc(=O)[nH]c(N2CCc3ccccc3C2)n1	25748*	-5	-5	21	1
COc1ccccc1OC(=O)Cc1cccc2ccccc12	3967	2	10	3	11
COc1cc(/C=N/n2cnnc2)ccc1OCc1ccccc1	4181	0	1	-10	-5
O=C(CSc1nc2ccccc2c(=O)[nH]1)Nc1ccc(Br)cc1	6188	-1	-3	0	-9
O=C(NCC1CCCO1)c1ccc(Br)o1 (stereo not drawn)	4361	0	0	-10	-2
CCCCCNC(=O)c1ccccc1SC	16772*	-2	-4	13	-2
CCOC(=O)C1CCCN(C(=O)c2cc(C#N)cs2)CC1 (stereo not drawn)	3120	0	-4	nt	-4
CC[n+]1ccccc1/C=C1\Sc2ccc(C)cc2N1C	3305	3	-6	19	-13
CCOC(=O)C1CCCN(C(=O)c2cc(C)n(C(C)(C)C)n2)CC1 (stereo not drawn)	3930	-1	-4	nt	-10
CCSc1nnc(NC(=O)C(C)(C(F)(F)F)C(F)(F)F)s1	16389*	0	-2	6	-7
COc1cccc(-c2cc(C(=O)N3CCN(S(=O)(=O)c4ccccc4)CC3)[nH]n2)c1	4599	-1	-4	-6	-2
O=S1(=O)CC2(N3CCOCC3)CCCCC21 (stereo not drawn)	19624*	2	1	-4	-2
